The list is not random: actives were taken first. Their share in the collection is about 1.7%.
Sa RN4220 lethal: S. aureus RN4220 growth inhibition; OD600, 16 h; inhibition, % (test concentration not listed); 330,000 compounds, 0.33% hits; in the data active = inhibition above about 85%;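 note: plate controls were untreated cells for no effect and reference antibiotic for full effect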
PfHsp40 yeast: rescue of PfHsp40-mediated yeast toxicity. growth rescue, % at 12.5 µM. 340,000 compounds, 0.68% hits. S. cerevisiae expressing PfHsp40, growth rescue, ATP luminescence; in the data active = growth rescue above about 28%, passing the limit was not always enough; inconclusive = no clear call, values can overlap the other calls;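 note: yeast W303a lacking pdr1 and pdr3 grown in galactose medium; growth measured after three days at 30 °C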
Vc quorum ag: quorum light induction in luxS cqsA deficient V. cholerae. V. cholerae BH1578 lux reporter, luminescence, 6 h. activation, % at 18.7 µM. 350,000 compounds, 0.16% hits. AID 588436; in the data active = activation mostly above about 9.7%, no sharp cut-off; inconclusive = no clear call, values can overlap the other calls; inactive = mostly below about 3.7%
CCHF vOTU inh: CCHFV vOTU protease inhibition. AID 651958. 370,000 compounds, 0.55% hits. inhibition, % at 11.5 µM. Pep-AMC fluorescence; in the data active = inhibition above about 30%; note: 0% = vehicle wells with enzyme and 100% = no enzyme wells
Sa ugtP lethal: compounds lethal to S. aureus RN4220 ugtP deletion mutant | 330,000 compounds, 0.54% hits | growth inhibition, % (test concentration not listed) | OD600 growth, 16 h; in the data active = growth inhibition above about 68%;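 note: plate controls were untreated wells for no effect and antibiotic for full effect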
Mtb hypoxia inh: inhibitors of hypoxia-regulated fluorescent reporter in Mycobacterium tuberculosis. M. tuberculosis hypoxia-regulated fluorescent reporter, fluorescence. fluorescence inhibition, % (concentration not given with the values). AID 1159583. 300,000 compounds, 0.1% hits; in the data active = fluorescence inhibition mostly above about 23%, no sharp cut-off; inactive = mostly below about 17%
Numbers without * were called inactive; i = inactive; ? = inconclusive; / = not tested or not shown; + = active, no number.

SMILES	Sa RN4220 lethal	PfHsp40 yeast	Vc quorum ag	CCHF vOTU inh	Sa ugtP lethal	Mtb hypoxia inh
Cc1cccc(NC(=O)N2C[C@H]3C[C@@H](C2)c2cccc(=O)n2C3)c1	2.6	-0.3	-0.5	-2.6	-8.4	/
Cc1cc(O)c(C(C)C)cc1N=Nc1ccccc1C(=O)O	3.5	1.3	-0.3	16.7	2.6	50.8*
Cc1ccc(/C=C/C(=O)c2ccccc(=O)c2O)c(C)c1	19.5	183.4*	-0.4	10.2	-1.5	11.5
Cc1cccc(NC(=S)NC2CCCCC2)n1	3.9	-0.5	i	-4.1	6.5	-5.9
Cc1ccc(S(=O)(=O)N2C(c3ccc(Cl)cc3)CC=C(C(=O)O)C2c2ccc(Cl)cc2)cc1 (stereo not given)	40.5	/	/	/	58.9	14.1
C=CSc1sc(Cl)c(N2CCOCC2)c1[N+](=O)[O-]	5.9	/	-0.2	-4.0	12.2	4.2
O=C(COC(=O)c1ccc2c(c1)OCCO2)Nc1cccc(S(=O)(=O)N2CCOCC2)c1	7.9	0.4	/	6.4	14.2	18.1
O=C(NN=Cc1ccc(O)cc1)c1csc2c1CCCC2	0.4	/	/	/	-0.7	1.9
O=C(NCCO)c1ccc2nc(-c3ccco3)c(-c3ccco3)nc2c1	6.1	0.4	i	77.3*	10.1	2.0
Cc1ccc(S(=O)(=O)N(c2nc(N(C)C)nc(N(C)C)n2)n2cnnc2)cc1	94.3*	9.5	1.1	1.5	97.9*	-9.9
CC(O)C1CNC(=O)C(=O)N1CCc1cccc2ccccc12 (stereo not given)	3.9	/	/	/	5.2	14.8
CCn1cc(C(=O)O)c(=O)c2cc(F)c(N3CCN(C(=S)NC(=O)c4cc(OC)cc(OC)c4)CC3)cc21	99.7*	0.7	1.0	14.2	99.0*	4.7
CN(c1ccc(OCC(=O)Nc2ccc(S(N)(=O)=O)cc2)cc1)S(=O)(=O)c1ccc(F)cc1	4.8	-0.2	i	-4.0	1.7	10.5
CCOC(=O)c1cc(CC)sc1N=CC1=C(O)CC(C)(C)CC1=O	7.0	/	/	/	8.7	0.5
CC(=NNc1nc2ccccc2s1)c1ccncn1	/	149.9*	0.8	16.5	/	/
O=C(CSc1nc2ccccc2[nH]1)N/N=C/C=C/c1ccccc1[N+](=O)[O-]	/	0.4	-0.1	-5.8	/	/
CCCCCCCCN1C(CC(=O)O)c2cc(F)ccc2S1(=O)=O (stereo not given)	13.9	/	/	/	7.2	13.2
CC(=O)Nc1ccc2nc(NC(=O)c3ccc([N+](=O)[O-])o3)sc2c1	17.9	-1.1	i	-1.3	98.2*	13.8
O=C(NCC1CCCO1)c1coc2nc3ccccc3nc12 (stereo not given)	-15.0	-0.2	+	-87.7	-7.2	3.7
O=C(c1ccc(CS(=O)Cc2cccc(Cl)c2)o1)N1CCN(C2CCCCC2)CC1 (stereo not given)	-3.1	0.4	-0.2	7.7	94.9*	4.2
N#Cc1c(Cl)nsc1NC(=O)c1ccccc1	77.6	216.6*	-0.4	10.3	81.4	/
CC(=CC(=O)OCCCCCCCCC(=O)O)CC1OCC(CC2OC2C(C)C(C)O)C(O)C1O (stereo not given)	100.2*	/	/	/	100.2*	7.5
N#CCCn1cc(C=NNC(N)=S)c(-c2ccc(Br)cc2)n1	6.5	/	/	/	3.3	8.3
Cc1ccccc1NS(=O)(=O)c1ccc2c(c1)NC(=O)CCS2	88.7*	0.3	-0.4	-0.5	77.4	20.1
CCN(CC)c1ccc(C=NN2C(=O)c3ccccc3C2=O)cc1	1.7	/	/	/	5.0	4.9
SMILES	Sa RN4220 lethal	PfHsp40 yeast	Vc quorum ag	CCHF vOTU inh	Sa ugtP lethal	Mtb hypoxia inh
CC1(C(=O)NN=Cc2ccc([N+](=O)[O-])o2)CC1(Br)Br (stereo not given)	81.5	/	/	/	89.1*	0.8
COCCNC(=S)NN=C(C)c1ccc(Cl)s1	2.6	/	/	/	3.6	22.6
CNC(=O)c1sc(N2N=C3/C(=C\c4ccccc4)CCCC3C2c2ccccc2)nc1C (stereo not given)	3.9	-0.4	-8.4	10.4	4.1	2.1
O=C(Nc1nc(-c2ccccn2)cs1)c1ccco1	7.8	43.1*	-1.5	23.7	-5.1	10.4
O=C(NN=CC1CCCCC1)c1ccccn1	4.1	/	/	/	-5.0	7.3
CNC(=O)c1sc(N2N=C3/C(=C/c4ccccc4)CCCC3C2c2ccccc2)nc1C (stereo not given)	-5.0	0.3	12.5*	/	-19.3	-2.0
CC[C@]1(O)CC2CN(CCc3c([nH]c4ccccc34)[C@@](C(=O)OC)(c3cc4c(cc3OC)N(C)C3[C@@](O)(C(=O)OC)C(OC(C)=O)[C@]5(CC)C=CCN6CC[C@]43C65)C2)C1 (stereo not given in full)	3.0	/	/	/	-3.6	1.1
CCOC(=O)C1=C(C)N=C2c3ccccc3C(=O)C2C1c1ccc(Cl)cc1 (stereo not given)	88.1*	0.3	-1.1	15.3	45.7	1.5
Cc1ccc(-c2nc3ccccc3nc2-c2ccccc2)cc1	-2.2	0.8	-0.7	-27.3	85.7*	2.6

Compound activity: PubChem, several laboratories
